Measurements as given in the supplement of paper PMC11219838.

Assays:
Conditions in all cases: 60 µM; 5 days; temperature: 20 °C
[1] = test system: Meloidogyne hapla J2; test: proportion of mobile M. hapla J2 relative to DMSO control (fraction of DMSO control); higher = more viable, less nematicidal, active = 0.7 or less
How it was run: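 About 25 M. hapla J2 were placed in each well of a 96-well plate in distilled water, and compound was pinned in to a final 60 µM with 0.6% v/v DMSO. The sealed plates were shaken at 200 rpm at 20 °C for 5 days, after which 2 µL of 1 M NaOH went into each well. Mobility was then scored under the microscope and divided by the mean value from DMSO-only wells on the same plate. Each plate held eight such DMSO wells, and two biological replicates were averaged.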

[2] = test system: Caenorhabditis elegans dauer (daf-2(e1370)); test: proportion of mobile C. elegans dauer larvae relative to DMSO control (fraction of DMSO control); higher = more viable, less nematicidal, active = 0.63 or less; extreme values may be limits of the assay
How it was run: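 Compound was added by pinning to 60 µM final, giving 0.6% v/v DMSO, in 96-well plates containing about 20 C. elegans dauers per well in liquid NGM. These dauers came from synchronized larvae held on MYOB plates with E. coli OP50 for 48 h at 25 °C. Plates were sealed and shaken at 200 rpm at 20 °C for 5 days. Under a dissection microscope, the proportion of mobile worms was scored relative to DMSO wells, and two biological replicates were averaged.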

[3] = test system: Ditylenchus dipsaci; test: proportion of mobile D. dipsaci (mixed stage) relative to DMSO control (fraction of DMSO control); higher = more viable, less nematicidal, active = 0.86 or less; extreme values may be limits of the assay
How it was run: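 Ditylenchus dipsaci nematodes were cultured on pea plants in Gamborg B-5 agar, then extracted into water through a filter funnel, and roughly 20 worms in distilled water were placed in each well of a 96-well plate. Compound was pinned in to a final concentration of 60 µM (0.6% v/v DMSO), and the sealed plates were shaken at 200 rpm for 5 days at 20 °C. Mobile worms were counted under the microscope after 2 µL of 1 M NaOH was added. Mobility is given relative to DMSO controls as the mean of two biological replicates.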

Cc1ccccc1-c1nnc(SCC(=O)Nc2cc(C(F)(F)F)ccc2N2CCOCC2)o1
inactive: proportion of mobile M. hapla J2 [1] 0.934 | proportion of mobile C. elegans dauer larvae [2] 1 | proportion of mobile D. dipsaci [3] 1

CCOC(=O)c1c(NC(=O)CSc2nnc(-c3ccc(Cl)cc3)o2)sc(C(C)=O)c1C
inactive: proportion of mobile M. hapla J2 [1] 0.809 | proportion of mobile C. elegans dauer larvae [2] 1 | proportion of mobile D. dipsaci [3] 1

COC(=O)c1ccc(Cl)c(NC(=O)CSc2nnc(-c3ccc(Cl)cc3)o2)c1
inactive: proportion of mobile M. hapla J2 [1] 0.77 | proportion of mobile C. elegans dauer larvae [2] 1 | proportion of mobile D. dipsaci [3] 1

c1ccc2c(-c3nc(-c4ccncc4)no3)cccc2c1
inactive: proportion of mobile M. hapla J2 [1] 0.917 | proportion of mobile C. elegans dauer larvae [2] 1 | proportion of mobile D. dipsaci [3] 1

O=C(CSc1nnc(-c2ccc(Cl)cc2Cl)o1)c1ccc2c(c1)OCCO2
inactive: proportion of mobile M. hapla J2 [1] 0.719 | proportion of mobile C. elegans dauer larvae [2] 1 | proportion of mobile D. dipsaci [3] 1

Cc1ccccc1-c1nc(-c2ccc(Cl)cc2)no1
inactive: proportion of mobile M. hapla J2 [1] 0.841 | proportion of mobile C. elegans dauer larvae [2] 1 | proportion of mobile D. dipsaci [3] 1

COc1cccc(-c2noc(COc3cc(C)cc(C)c3)n2)c1
inactive: proportion of mobile M. hapla J2 [1] 1.02 | proportion of mobile C. elegans dauer larvae [2] 1 | proportion of mobile D. dipsaci [3] 1

COc1ccc(-c2noc(C34CC5CC(CC(C5)C3)C4)n2)cc1
inactive: proportion of mobile M. hapla J2 [1] 1.04 | proportion of mobile C. elegans dauer larvae [2] 1 | proportion of mobile D. dipsaci [3] 1

Cc1cccc(-c2noc(-c3ccc(Br)cc3)n2)c1
inactive: proportion of mobile M. hapla J2 [1] 1.04 | proportion of mobile C. elegans dauer larvae [2] 1 | proportion of mobile D. dipsaci [3] 1

CCOC(=O)c1c(NC(=O)CSc2nnc(-c3ccccc3OCC)o2)sc(C(C)=O)c1C
inactive: proportion of mobile M. hapla J2 [1] 0.918 | proportion of mobile C. elegans dauer larvae [2] 1 | proportion of mobile D. dipsaci [3] 1

COc1nc(C)ccc1-c1noc(-c2ccc(C(C)(C)C)cc2)n1
inactive: proportion of mobile M. hapla J2 [1] 0.926 | proportion of mobile C. elegans dauer larvae [2] 1 | proportion of mobile D. dipsaci [3] 1

Cc1ccc(SC(C)c2nc(-c3ccncc3)no2)cc1 (stereo not drawn)
inactive: proportion of mobile M. hapla J2 [1] 0.861 | proportion of mobile C. elegans dauer larvae [2] 0.8 | proportion of mobile D. dipsaci [3] 1

O=C(CSc1nnc(-c2cccc(Br)c2)o1)Nc1ccccn1
inactive: proportion of mobile M. hapla J2 [1] 0.951 | proportion of mobile C. elegans dauer larvae [2] 1 | proportion of mobile D. dipsaci [3] 1

COc1ccccc1NC(=O)CSc1nnc(-c2ccccc2)o1
inactive: proportion of mobile M. hapla J2 [1] 1.04 | proportion of mobile C. elegans dauer larvae [2] 1 | proportion of mobile D. dipsaci [3] 1

Clc1ccc(-c2nc(C3CCCCC3)no2)cc1
inactive: proportion of mobile M. hapla J2 [1] 1.04 | proportion of mobile C. elegans dauer larvae [2] 1 | proportion of mobile D. dipsaci [3] 1

Cc1cccc(-c2noc(-c3ccccc3F)n2)c1
inactive: proportion of mobile M. hapla J2 [1] 0.874 | proportion of mobile C. elegans dauer larvae [2] 1 | proportion of mobile D. dipsaci [3] 1
